The text below walks through data of PubChem BioAssay AID485270 (The Scripps Research Institute Molecular Screening Center, 2010).

The inhibition is the change of the read-out against control, counted positive when it falls.

Screen size: about 330,000 compounds; about 5,800 (1.8%) were called active. The sample holds actives, similar compounds and a random draw of the others, so the mix is not that of the screen. A number with no mark means an inactive call. No stated cut-off is given here; in the data, active means inhibition mostly above about 38% (no sharp cut-off); inactive means mostly below about 40%.

The target in the experiment is Orexin/Hypocretin receptor type 1 (Homo sapiens) (UniProt O43613). As to the kind of experiment: antagonists of human orexin 1 receptor (OX1R) (AID 485270).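 Further: 0% = agonist challenge alone and 100% = reference antagonist.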 To be noted: OX1R-expressing cells, FRET antagonist read-out; at 6.6 µM; active compounds read high.
Sequence of Orexin/Hypocretin receptor type 1 (Homo sapiens) (O43613 whole entry, looked up): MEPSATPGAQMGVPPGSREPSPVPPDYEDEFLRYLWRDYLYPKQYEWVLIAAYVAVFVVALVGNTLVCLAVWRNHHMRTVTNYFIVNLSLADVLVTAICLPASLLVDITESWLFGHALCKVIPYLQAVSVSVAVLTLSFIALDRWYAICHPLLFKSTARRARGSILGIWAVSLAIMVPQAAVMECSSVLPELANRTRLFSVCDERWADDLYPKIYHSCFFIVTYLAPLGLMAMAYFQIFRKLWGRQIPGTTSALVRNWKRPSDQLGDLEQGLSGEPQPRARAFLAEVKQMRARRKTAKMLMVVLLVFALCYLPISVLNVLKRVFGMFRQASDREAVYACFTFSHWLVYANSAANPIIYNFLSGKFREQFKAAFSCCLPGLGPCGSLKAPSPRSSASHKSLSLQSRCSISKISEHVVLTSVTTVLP
`Cc1cc(NC(=O)CN2C(=O)NC(CC(C)C)C2=O)no1` (stereo not given): the inhibition is 4.3%.
Regarding `CCOC(=O)C1CCN(c2ccc(C(=O)O)cc2[N+](=O)[O-])CC1`, the inhibition was 57.8%.
As to `COc1ccccc1N(CC(=O)Nc1ccc(C)cc1Cl)S(=O)(=O)c1cccs1`, the inhibition was 9.45%.
The result for `Nc1ncnc2c1ncn2[C@@H]1O[C@H](CNS(=O)(=O)c2ccc(-c3ccno3)s2)[C@@H](O)[C@H]1O` reads 6.23%; that for `Cc1nn(-c2ccccc2)c(Cl)c1/C=N/NC(=O)c1nn(C)cc1[N+](=O)[O-]`, 41.5%.
For the molecule `CC(C)=CCN1CCN(Cc2cc3ccccc3[nH]2)CC1CCO` (stereo not given), the inhibition is 7.38%.
The result for `COc1cccc(C(=O)OCC(=O)c2[nH]c(C)c(C(C)=O)c2C)c1` reads 12.8%; that for `CCC(C)(C)NC(=O)C(c1ccccn1)N(C(=O)c1csnn1)c1ccccc1` (stereo not given), 6.1%.
On to `Cc1ccc(CNC(=O)COC(=O)C2CCC2)cc1`, for which the inhibition is 8.9%.
The result for `C[C@H](CO)N1C[C@H](C)[C@@H](CN(C)Cc2ccc(-c3ccccc3)cc2)Oc2ccc(NC(=O)Cn3cnnn3)cc2C1=O` reads -2.89%; that for `O=[N+]([O-])c1cc(C(F)(F)F)ccc1NN=C1CCCC1`, 9.21%; that for `CC[C@]1(C(=O)OC)[C@H]2C(=O)N(Cc3ccccc3)C(=O)[C@H]2[C@H]2CN=C(SCc3ccc(C#N)cc3)N21`, 4.34%.
The result for `Cc1cccc([C@H]2[C@@H]3C=CC[C@@H](C)[C@@H]3C(=O)N2Cc2ccccc2)c1` reads 23.4%; that for `Cc1oc2c(c1C(=O)N1CCOCC1)C(=O)c1ccccc1C2=O`, 90.1% (active).
With `CN(CC(=O)O)S(=O)(=O)c1ccc2oc3ccccc3c2c1`, the inhibition was 7.24%.
To `COc1ccc(C(=O)COC(=O)c2ccc([N+](=O)[O-])s2)cc1OC` belongs 38.5% (active).
To `CC(=O)NC(=S)Nc1ccc(NC(=S)NC(=O)c2ccc([N+](=O)[O-])cc2)cc1` belongs 8.98%; to `Cc1cccc(C(=O)OCC(=O)NC(C)C2CC3CCC2C3)c1O` (stereo not given), 17.1%; to `COc1cc2ccccc2cc1C(=O)Nc1ccc(N2CCOCC2)cc1`, 63.5% (active).
In the case of `O=C1OC[C@@H]2CCCN2C(=O)[C@H](CC(=O)N(CCO)Cc2ccccc2)C/C=C\CC[C@@H]1Cc1ccc(F)cc1`, the inhibition is 4.88%.
To `O=C(OCc1ccc([N+](=O)[O-])cc1)c1ccccn1` belongs 5.7%.
To `CCOC(=O)CSc1nnc(-c2ccc([N+](=O)[O-])cc2)o1` belongs 58.6% (active).
In the case of `CCOc1ccccc1Nc1ccc2nonc2c1[N+](=O)[O-]`, the inhibition is 20%.
On to `COC(=O)[C@]1(Cc2ccccc2)N[C@H](CN(C)S(=O)(=O)c2ccc(OC(F)(F)F)cc2)[C@@H]2C(=O)N(C)C(=O)[C@@H]21`, for which the inhibition was 5.12%.
Take `Cc1ccc(C(=O)c2c(NC(=O)c3ccccc3)sc(C)c2C)cc1`: the inhibition was 21.9%.
Consider `CSc1ccccc1OCc1cc(C(=O)N2C[C@H]3CC[C@H]2C3)no1`, for which the inhibition was 38.3%.
On to `Cc1ccc(-c2c(C)n([O-])c3c([n+]2=O)CCC3)cc1`, for which the inhibition is 22.7%.
To `Cc1ccc(C(=O)O/N=C(\N)c2ccccn2)cc1Cl` belongs 14.1%.
Turning to `CCOC(=O)C1Sc2[nH]c(=O)sc2C(c2ccc(Cl)cc2)C1C(=O)OCC` (stereo not given), the inhibition was 49.6% (active).
To `S=C(NC1CCCCC1)NN1CCOCC1` belongs 18.3%; to `Cc1ccc(CNC(=O)Cn2cnc3c(NCc4ccccc4)ncnc32)o1`, 13.2%.
On to `Cc1ccc(S(=O)(=O)NCC(C)NS(C)(=O)=O)cc1` (stereo not given), for which the inhibition is 4.32%.
`Cc1noc(C)c1S(=O)(=O)N(C)C[C@H]1Oc2ccc(NC(=O)C3CCCCC3)cc2C(=O)N([C@H](C)CO)C[C@@H]1C`: the inhibition was 3.64%.
The result for `CCN(c1ccccc1)S(=O)(=O)c1ccc(C(=O)Nc2ccccc2OC)cc1` reads 14%.
Turning to `Cc1cc(C)cc(NC(=O)CSCc2cnn(-c3ccccc3)c2-n2cccc2)c1`, the inhibition was 68.1%.
The result for `COc1cccc(/C=C/c2ccc3ccccc3n2)c1OC(C)=O` reads 92% (active).
The result for `COC(=O)C1CCN(C(=O)COC(=O)c2cc(S(=O)(=O)N3CCOCC3)ccc2C)CC1` reads -3.08%; that for `COc1cc(OC)cc(C(=O)NC(C(=O)N2CCC2)C(C)C)c1` (stereo not given), 4.23%.
With `CN(C(=O)c1cccc(NC(=O)C2CCN(C(=O)OC(C)(C)C)CC2)c1)C1CCC1`, the inhibition was 5.08%.
The result for `O=C(NCCN1C(=O)S/C(=C\c2cccnc2)C1=O)c1cccc(OC(F)F)c1` reads 33.8%; that for `Cc1cccc(NC(=O)c2ccc3nsnc3c2)c1C`, 34.9%; that for `Cc1noc(C)c1NC(=O)Nc1ccc2c(c1)C(=O)N([C@H](C)CO)C[C@H](C)[C@@H](CN(C)S(=O)(=O)c1cn(C)cn1)O2`, 0.36%.
Take `O=C(CN1C(=O)NC2(CCCCCCC2)C1=O)NCc1ccc(F)cc1`: the inhibition is 8.6%.
To `O=C(Nc1ccccc1F)c1ccc2c(c1)OCO2` belongs 0.6%.
Take `CCN(C[C@H]1N[C@@](CC)(C(=O)OC)[C@H]2C(=O)N(Cc3ccccc3)C(=O)[C@@H]12)S(=O)(=O)c1ccc(C(F)(F)F)cc1`: the inhibition was 5.19%.
To `COc1cc(C(=O)Nc2oc(-c3ccccc3)c(-c3ccccc3)c2C#N)cc(OC)c1OC` belongs 24.6%; to `Cc1ccccc1-n1nnc2c(=O)oc3ccccc3c21`, 51.9% (active); to `Cc1cccc(NC(=O)c2ccc3c(=O)n(CC4CCCO4)c(=S)[nH]c3c2)c1` (stereo not given), 17.1%.
Consider `O=C(CN1C(=O)/C(=C/c2ccccc2F)Sc2ccccc21)NCc1cccnc1`, for which the inhibition was 46.6% (active).
To `O=C(OCCN1C(=O)c2ccccc2C1=O)[C@@H]1CC(O)CN1S(=O)(=O)c1ccccc1[N+](=O)[O-]` (stereo not given in full) belongs 7.02%.
The result for `CN(CC(=O)NCCc1ccc(S(N)(=O)=O)cc1)CC(=O)Nc1ccc(Cl)cc1` reads 3.5%; that for `C#CCOCCOCCOCCNc1nc(N2CCN(C(=O)C([C@@H](C)O)n3cc([C@@H](N)CCCCN)nn3)CC2)nc(N2CCN(C(=O)[C@H](CCCCN)n3cc(CN)nn3)CC2)n1` (stereo not given in full), 6.34%; that for `Nc1nc(COC(=O)CCC(=O)c2ccc(Cl)cc2)nc(Nc2ccccc2)n1`, 37.4% (active).
To `Cc1ccc(NC(=O)c2sccc2C)cc1[N+](=O)[O-]` belongs 14.5%.
For `CN1CCN(/N=C2/C(=O)Nc3ccc([N+](=O)[O-])cc32)CC1`, the inhibition was 72.6%.
The result for `COc1ccc(-c2cc(C(=O)N(C)Cc3ccccc3)c3ccccc3n2)cc1` reads 1.22%; that for `COCCn1c(C)cc(C(=O)CSc2nc3ccccc3c(=O)n2C(C)COC)c1C` (stereo not given), 9.56%.
The result for `O=C(NCCCN1CCOCC1)c1ccc([N+](=O)[O-])cc1[N+](=O)[O-]` reads 70.3% (active).
The result for `Cc1c(NC(=O)CN(C)CC(=O)Nc2ccc(F)c(F)c2F)c(=O)n(-c2ccccc2)n1C` reads 4.65%; that for `COc1ccccc1-c1nnc(NC(=O)c2ccc3ncsc3c2)o1`, 8.4%.
On to `O=[N+]([O-])c1ccc(N=Cc2c(O)ccc3ccccc23)cc1`, for which the inhibition is 26.6%.
To `C=CCn1c(SCC(=O)Nc2nc3ccccc3s2)nnc1-c1ccccc1O` belongs 53% (active); to `Cn1c(N)c(C(=O)COC(=O)c2cccc(S(=O)(=O)N3CCOCC3)c2)c(=O)n(C)c1=O`, 13.1%; to `O=C(Nc1nnc(-c2ccccc2)o1)c1cc(-c2cccs2)nc2ccccc12`, 88.8% (active).
To `COC(=O)CNC(=O)c1ccc2c(c1)S(=O)(=O)c1ccccc1C2=O` belongs 172% (active); to `CCN(C(=O)CSc1nnnn1-c1ccc(OC)cc1)C1CCS(=O)(=O)C1` (stereo not given), 8.67%.
Turning to `COc1ccc(-c2nc(CS(=O)CC(=O)NCc3ccccn3)c(C)o2)cc1` (stereo not given), the inhibition is 1.65%.
The result for `COc1ccc(CCn2c(NN=C3CCCC3)nc3c2c(=O)[nH]c(=O)n3C)cc1` reads 18.2%; that for `COc1ccccc1OCCNCC(O)COc1cccc2[nH]c3ccccc3c12` (stereo not given), 59.7% (active); that for `O=C(COC(=O)c1ccccn1)NNC(=O)c1ccc(Br)cc1`, -0.24%.
The result for `O=C(N/N=C/c1c[nH]c2ccccc12)c1ccccc1O` reads -0.06%; that for `COCC(C)n1c(SCc2ccc(C(=O)OC)o2)nc2ccccc2c1=O` (stereo not given), 29.3%.
The result for `Cc1c(Cl)cnc(NC(=O)COC(=O)C2CCCC2)c1Cl` reads 2.82%; that for `CCn1c(SCC(=O)c2ccc3ccccc3c2)nnc1-c1cccs1`, 79.6% (active); that for `CC[C@]1(C(=O)OC)[C@H]2C(=O)N(Cc3ccccc3)C(=O)[C@H]2[C@H]2CN=C(SCc3ccc(Cl)cc3)N21`, 4.24%.
Consider `C[C@@H]1CN([C@@H](C)CO)C(=O)c2cc(NC(=O)C3CC3)ccc2O[C@H]1CN(C)C`, for which the inhibition is 1.14%.
To `CC1CC(=NNC(=O)C2COc3ccccc3O2)CC(C)(C)C1` (stereo not given) belongs 5.91%; to `O=C(N/N=C/c1ccc(Cl)c(Cl)c1)c1ccc2nc[nH]c2c1`, 31.8%; to `COc1ccc(CCNC(=O)/C(C#N)=C2\N=C(NC(=O)c3cccs3)c3ccccc32)cc1`, 110% (active).
Consider `O=C(CCCOc1ccccc1)NNC(=O)c1ccc(Cl)cc1`, for which the inhibition is 2.88%.
The result for `O=C(Cc1ccccc1)N1CCN(S(=O)(=O)c2ccc([N+](=O)[O-])cc2)CC1` reads 88.8% (active); that for `CN(C)/N=C/c1cc(Cl)cc([N+](=O)[O-])c1O`, 46.4%.
Turning to `COc1ccc(CCNC(=O)COC(=O)c2cnc(Cl)c(Cl)c2)cc1`, the inhibition is 8.28%.
To `CCCS(=O)(=O)N1CCC(CCOc2ccccc2)(C(=O)OCC)CC1` belongs 17.7%; to `COc1ccc2[nH]c(=O)c(CNc3ccc(C)c(C)c3)cc2c1`, 108% (active).
